The results in this text go back to PubChem BioAssay (NCI).

Compounds without any hit were thinned out: in the full panel of roughly 83,000, 20% have a hit.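 Method: cells in 96-well plates; compound added at one concentration; 48 h incubation; percent growth measured; values under 10 scored active.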 Values without a mark were called inactive. Activity calls are given as the source filed them.

Common to all, as to assay: NCI-60 one-dose screen, 48 h (100 = growth as untreated, 0 = no growth, -100 = all killed)
For assay [1], the system named is DU-145 prostate. The following applies: 10 µM unless noted.
For assay [2], the system named is K-562 leukemia. The following applies: 10 µM unless noted.
The subject of assay [3] is MALME-3M melanoma. The following applies: 10 µM unless noted.
Assay [4] concerns RXF 393 renal. The following applies: 10 µM unless noted.
Assay [5] concerns SF-268 CNS. To be noted: 10 µM unless noted.
Assay [6] has as its system SF-295 CNS. The following applies: 10 µM unless noted.
The subject of assay [7] is SF-539 CNS. To be noted: 10 µM unless noted.
In assay [8] the test system is UACC-257 melanoma. The following applies: 10 µM.
Assay [9] deals with M14 melanoma. To be noted: 10 µM unless noted.
Assay [10] has as its system MDA-MB-231 breast. The following applies: 10 µM unless noted.

For `c1ccn2nnnc2c1`, the growth in assay [1] is 103%; in assay [2] it was 97.5%; in assay [3], 98.5%; in [4], 110%; in [5] it was 101%; in [6], 101%. Besides, the values for the growth in assay [7], in assay [8] and in [9] were 95.5%, 101% and -54.6% (active), respectively.

For the compound `CCC(c1ccc(OC)cc1)C(CC)c1ccc(OCC[N+](C)(C)C)cc1` (stereo unspecified), the growth in assay [1] was 91.9%; in assay [2], 24.7%; in [3] it was 58%; in [4], 99.6%; in [5] it was 40.8%; in [6], 78.6%. Also, the growth in assay [7] is 41.9%; in [9], 64%.

For `COc1cc(C2C=C(C)N=C3SC(C)=NN32)cc(OC)c1OC` (stereo unspecified), the growth in assay [1] was 108%; in [2], 107%; in assay [10], 111%; in assay [4] it was 114%; in assay [5], 105%; in assay [6], 111%. For the same compound, the results for the growth in assay [7], in assay [8] and in assay [9] were 114%, 106% and 102%, respectively.

Consider `COC(=O)[C@H]1[C@H](OC)[C@@H](OC(=O)/C=C/c2ccncc2)CC2CN3CCc4c([nH]c5cc(OC)ccc45)[C@@H]3C[C@@H]21` (stereo partly specified), for which the growth in [1] is 80%; in assay [2], 57.3%; in assay [10], 62.2%; in [4], 72.7%; in [5], 80.3%; in assay [6], 90.4%. Besides, the values for the growth in assay [7], in assay [8] and in [9] were 91%, 62.3% and 78.4%, respectively.

Consider `CC(=O)C1CCC(C)=CC1=O` (stereo unspecified), for which the growth is 114% in assay [1]; 93.4% in [3]; 104% in [10]; 113% in assay [4]; 99.1% in assay [5]; 101% in assay [6]. In addition, the growth is 99.6% in assay [7], 92.8% in assay [8] and 97.5% in assay [9].

As to `COc1cc(/C=C2\CCCC3=C2N=C2SC(C)=NN2C3c2cc(OC)c(OC)c(OC)c2)cc(OC)c1OC` (stereo unspecified), the growth was 4.69% (active) in assay [1]; 6.05% (active) in assay [2]; -39.6% (active) in [10]; 24.2% in [4]; 9.86% (active) in assay [5]; 5.96% (active) in [6]. In addition, the growth is -21.6% (active) in assay [7], 49.3% in [8] and 10.6% in assay [9].

In the case of `Nc1nc(-c2ccccc2)cs1`, the growth is 104% in assay [1]; 114% in assay [2]; 104% in assay [10]; 120% in [4]; 96.4% in [5]; 104% in assay [6]. For the same compound, the growth in [7] was 99.1%; in [8] it was 98.5%; in assay [9], 97.2%.

In the case of `O=S(=O)(NCCCNc1nccc(-c2c(-c3ccc(O)cc3)nc3sccn23)n1)c1ccc(F)cc1`, the growth was 10.6% in assay [1]; 7.51% (active) in assay [2]; 7.09% (active) in assay [10]; -12.7% (active) in assay [4]; 17.8% in assay [5]; -34.9% (active) in assay [6]. For the same compound, the growth was 0.696% (active) in assay [7], 4.9% (active) in assay [8] and -26.2% (active) in assay [9].

As to `Cc1ccc(C2=NN(c3ccc(S(N)(=O)=O)cc3)C(c3cn(-c4ccccc4)nc3-c3ccccc3)C2)cc1` (stereo unspecified), the growth in assay [1] is 65.7%; in assay [2], 21.9%; in assay [10], 82.7%; in assay [4] it was 95.8%; in assay [5], 42.7%; in assay [6] it was 104%. The growth is 112% in assay [7], 98.8% in [8] and 96.1% in [9].

For `CCCCCCc1nc2c(c(C)nn2-c2ccccc2)c2c1CCCCC2`, the growth is 108% in assay [1]; 111% in assay [2]; 105% in [3]; 115% in [4]; 105% in assay [5]; 103% in assay [6]. Besides, the growth was 105% in assay [7], 93.3% in assay [8] and 118% in assay [9].

Regarding `Nc1c(C(=O)Nc2ccccc2)sc2nc3c(cc12)CN(Cc1ccccc1)CC3`, the growth in assay [1] is 58.9%; in assay [2] it was 61.1%; in [10], 42.6%; in assay [4] it was 49.9%; in assay [5], 48.8%; in [6], 66.4%. The growth in assay [7] was 12.6%; in assay [8], 74%; in [9], 82.2%.

`NC(C(=O)O)C(O)c1ccc(OCc2ccccc2)c(OCc2ccccc2)c1` (stereo unspecified): the growth in assay [1] is 107%; in assay [2], 95.6%; in assay [3] it was 114%; in assay [4] it was 100%; in [5] it was 97.4%; in [6] it was 97.8%. The results for the growth in assay [7] and in assay [9] were 97.2% and 97.4%, respectively.

As to `CC(=O)Nc1ccc(S(=O)(=O)N2C(=O)CCC2C(=O)Nc2ccccc2)cc1` (stereo unspecified), the growth in [1] was 50.2%; in assay [2], 11.8%; in assay [10], 25.6%; in assay [4], 57.7%; in [5], 61.9%; in [6], 1.91% (active). Besides, the growth is -22% (active) in assay [7], 33.7% in [8] and 10.3% in [9].

Consider `COc1ccc(/C=C/C(=O)c2cccc(B(O)O)c2)cc1O`, for which the growth in [1] was -10% (active); in assay [2], 8.39% (active); in [10], 48.2%; in assay [4], 41.5%; in assay [5], 47.8%; in assay [6], 87.4%. In addition, the growth in assay [7] was 0.0331% (active); in [8] it was 75%; in [9] it was 70.6%.

As to `Clc1ccc([I+]c2ccc(Cl)cc2Cl)c(Cl)c1`, the growth in assay [1] is 4.04% (active); in [3], 50.2%; in assay [10] it was 38.3%; in [4], -15.1% (active); in assay [5] it was 26.5%; in [6] it was 97.4%. Besides, the growth was 16.8% in assay [7], 66.4% in assay [8] and 88.8% in assay [9].

Regarding `CC1=NN2C(=NC3=C(CCC/C3=C\c3ccc(Cl)cc3)C2c2ccc(Cl)cc2)S1` (stereo unspecified), the growth is 101% in assay [1]; 100% in [2]; 109% in assay [10]; 106% in [4]; 98.6% in assay [5]; 102% in assay [6]. The results for the growth in assay [7], in assay [8] and in assay [9] were 102%, 106% and 92.3%, respectively.

In the case of `CN=S(=O)(NC(=O)c1ccc(Cl)cc1Cl)c1ccc(Br)s1` (stereo unspecified), the growth is 111% in assay [1]; 104% in assay [2]; 104% in assay [10]; 103% in assay [4]; 109% in [5]; 101% in assay [6]. The growth was 97% in [7], 92.5% in [8] and 106% in assay [9].

For `c1ccc2nc(-c3ccc4ccccc4n3)ccc2c1`, the growth is 106% in assay [1]; 93.3% in assay [2]; 83.5% in assay [3]; 117% in assay [4]; 95.9% in assay [5]; 93.5% in assay [6]. Also, the growth is 88.3% in assay [7], 106% in assay [8] and 90.2% in [9].

For `O=C(Nc1ccccc1)OCC1OCOC(COC(=O)Nc2ccccc2)C1OC(=O)Nc1ccccc1` (stereo unspecified), the growth in assay [1] is 43.7%; in assay [2], 57.9%; in assay [3], 72.2%; in [4] it was 37%; in assay [5] it was 39.8%; in [6], 90.5%. In addition, the results for the growth in assay [7], in assay [8] and in [9] were 72.4%, 102% and 16.2%, respectively.

For `COc1ccc(C2=NN(c3ccc(S(N)(=O)=O)cc3)C(c3cn(-c4ccccc4)nc3-c3ccc(Cl)cc3)C2)cc1` (stereo unspecified), the growth in [1] was 95.2%; in assay [2], 66.9%; in assay [10], 93.5%; in assay [4], 97.3%; in [5] it was 85.6%; in assay [6] it was 93.1%. Moreover, the growth in assay [7] was 102%; in assay [8], 95.4%.

For `CCOC(=O)c1ccccc1NC(c1ccccc1)c1ccc2cccnc2c1O` (stereo unspecified), the growth in assay [1] is 36.9%; in assay [2], 30.2%; in assay [3], 54.4%; in assay [4], 25%; in assay [5], 28.6%; in [6], 25.4%. Also, the growth was 11.8% in assay [7], 22.1% in assay [8] and 15.7% in assay [9].

In the case of `Clc1nc2ccccc2nc1CI`, the growth in assay [1] is 109%; in assay [2], 21.3%; in [3] it was 49.5%; in [4], 94.9%; in assay [5], 113%; in [6] it was 95.8%. Also, the growth in [7] is 97.8%; in assay [8] it was 119%; in assay [9] it was 55.3%.

In the case of `Cc1ccc(S(=O)(=O)OC2COCOC2C(OS(=O)(=O)c2ccc(C)cc2)C2OCOCC2OS(=O)(=O)c2ccc(C)cc2)cc1` (stereo unspecified), the growth in [1] was 111%; in [2], 100%; in assay [3], 98.1%; in assay [4], 114%; in assay [5] it was 106%; in assay [6] it was 104%. For the same compound, the growth in assay [7] was 98.9%; in assay [8], 97.2%; in assay [9], 112%.

For the compound `NC(=S)NN=C1CCCCC1`, the growth in assay [1] is 95.1%; in assay [2], 40.1%; in [3], 91.6%; in assay [4], 109%; in assay [5], 93.5%; in assay [6] it was 92.8%. Also, the growth in assay [7] is 99.7%; in [8], 73.3%; in assay [9] it was 81.2%.

As to `O=C(O)c1cccc([N+](=O)[O-])c1/C=C/c1ccccc1`, the growth in [1] was 105%; in [3] it was 90.4%; in assay [10] it was 109%; in assay [4] it was 103%; in assay [5] it was 97.7%; in assay [6], 95.4%. In addition, the growth in [7] was 107%; in [8], 117%.

`CCN(CC)c1cc(/C=C/c2ccc(OC)c(OC)c2)nc2cc(F)c(F)cc12`: the growth was 71.8% in [1]; 4.61% (active) in assay [3]; 8.74% (active) in assay [10]; -58.7% (active) in assay [4]; 7.33% (active) in assay [5]; -66% (active) in assay [6]. The growth in [7] is 4.7% (active); in assay [8] it was 87.7%; in assay [9], 74.6%.

For `Cc1cc(C)c(NC(=O)c2sc3nc4c(cc3c2N)CN(Cc2ccccc2)CC4)c(C)c1`, the growth is 27.6% in assay [1]; 9.63% (active) in assay [2]; 44% in assay [10]; 26.1% in assay [4]; 36.5% in [5]; 21.9% in [6]. Also, the growth in assay [7] is 8.37% (active); in assay [8] it was 48%; in assay [9], 40.2%.

For `CCC(=O)Oc1cc(/C=C/C(=O)O[C@H]2C[C@H]3CN4CCc5c([nH]c6cc(OC)ccc56)[C@@H]4C[C@@H]3[C@@H](C(=O)OC)[C@@H]2OC)ccc1OC`, the growth is 82.9% in assay [1]; 39.7% in assay [2]; 49.7% in assay [10]; 57.9% in assay [4]; 74.8% in assay [5]; 106% in assay [6]. In addition, the results for the growth in [7] and in assay [8] were 84.6% and 74.9%, respectively.

For `CCCCCCCCCCCCOB(OCCCCCCCCCCCC)OCCCCCCCCCCCC`, the growth was 100% in assay [1]; 92.5% in [2]; 90.4% in assay [3]; 114% in [4]; 97.2% in assay [5]; 104% in assay [6]. The results for the growth in assay [7], in assay [8] and in assay [9] were 106%, 95.4% and 117%, respectively.
